In PubChem BioAssay AID1259349 (Broad Institute, 2017):
“And” between values parts separate entries of the source, which are not always exact repeats. Identical values can stand only once. About 1,100 (6.5%) of roughly 17,000 compounds were called active.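 Rule for the calls: active = z-score of -3 or lower, meaning strong loss of probe binding signal; inactive = the rest.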 This excerpt belongs to a sample that is enriched for actives. Where a structure was tested more than once in an assay, its records may differ in their call.

Target: Insulin-degrading enzyme (Homo sapiens) (UniProt P14735)
Experiment: displacers of FL-6b probe from IDE – biochemical, fluorescence anisotropy, probe displacement, primary screen (AID 1259349);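 note: His-tagged human IDE residues 42-1019 made in E. coli with 30 nM FL-6b probe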
Conditions: purified IDE, FL-6b probe fluorescence polarization; at 20 µM; stronger effect = lower value

Sequence of Insulin-degrading enzyme (Homo sapiens) (P14735 42-1019 limits assumed): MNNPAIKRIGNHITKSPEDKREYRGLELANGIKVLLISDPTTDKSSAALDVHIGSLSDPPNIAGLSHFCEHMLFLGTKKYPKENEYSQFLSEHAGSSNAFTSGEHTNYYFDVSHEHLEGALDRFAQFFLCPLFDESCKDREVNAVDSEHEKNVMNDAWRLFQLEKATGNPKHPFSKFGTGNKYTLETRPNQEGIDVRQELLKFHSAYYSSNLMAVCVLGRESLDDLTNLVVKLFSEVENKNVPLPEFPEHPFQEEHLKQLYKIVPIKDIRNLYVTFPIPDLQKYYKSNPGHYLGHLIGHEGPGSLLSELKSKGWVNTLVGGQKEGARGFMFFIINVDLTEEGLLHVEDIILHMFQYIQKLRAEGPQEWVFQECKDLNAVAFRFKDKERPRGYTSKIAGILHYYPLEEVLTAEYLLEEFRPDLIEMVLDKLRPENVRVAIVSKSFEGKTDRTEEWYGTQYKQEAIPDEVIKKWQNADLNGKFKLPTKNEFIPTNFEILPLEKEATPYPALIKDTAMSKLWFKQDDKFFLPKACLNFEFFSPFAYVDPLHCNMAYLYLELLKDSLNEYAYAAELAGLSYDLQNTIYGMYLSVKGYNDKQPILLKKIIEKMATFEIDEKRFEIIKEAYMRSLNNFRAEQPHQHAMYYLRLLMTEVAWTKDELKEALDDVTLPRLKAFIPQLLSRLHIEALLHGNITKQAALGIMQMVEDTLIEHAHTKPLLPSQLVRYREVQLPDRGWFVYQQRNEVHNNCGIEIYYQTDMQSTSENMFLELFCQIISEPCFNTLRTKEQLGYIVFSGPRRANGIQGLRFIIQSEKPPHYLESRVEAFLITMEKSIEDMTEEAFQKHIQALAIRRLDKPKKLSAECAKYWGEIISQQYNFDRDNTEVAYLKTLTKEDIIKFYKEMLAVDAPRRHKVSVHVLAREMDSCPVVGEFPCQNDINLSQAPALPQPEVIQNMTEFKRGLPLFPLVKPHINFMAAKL

Row | SMILES | z-score
1 | O=C1CCCCn2nncc2COC[C@@H](Cc2ccccc2)N1 | 0.104 (inactive)
2 | Cc1cccc(-c2ccc([C@@H]3[C@H](CO)N4CCCCN(C(=O)c5ccc6c(c5)OCO6)C[C@@H]34)cc2)c1 | -4.42 (active)
3 | O=C(Nc1ccc(C(F)(F)F)cc1)N1[C@@H]2CNC[C@H]1C2c1ccc(-c2ccncc2)cc1 (some centres not stated) | 3.1 (inactive) and 5.44 (inactive)
4 | CC(=O)NC[C@H]1[C@H](c2ccccc2)[C@@H](CO)N1C(=O)Cc1cccnc1 | 5.37 (inactive)
5 | C[C@@H]1CN([C@H](C)CO)C(=O)CCCn2cc(nn2)CO[C@@H]1CN(C)C(=O)Nc1ccc2c(c1)OCO2 | -0.664 (inactive)
6 | CCCNC(=O)N1[C@H](CNC(=O)c2cccc(F)c2)[C@H](c2ccccc2)[C@@H]1CO | 1.46 (inactive)
7 | N#C[C@H]1N[C@H](CO)[C@@H]1c1ccc(C#Cc2ccccc2F)cc1 | 0.0442 (inactive)
8 | Cc1cccc(-c2ccc([C@H]3[C@H](CO)N4CCCCN(S(=O)(=O)c5cn(C)cn5)C[C@@H]34)cc2)c1 | -4.09 (active)
9 | O=C(c1ccncc1)N1CC(=O)N2[C@H](CO)[C@H](c3ccc(-c4ccccc4F)cc3)[C@@H]2C1 | 0.944 (inactive)
10 | N#C[C@@H]1[C@@H](c2ccccc2)[C@@H](CO)N1C(=O)Cc1ccccc1 | 0.975 (inactive)
11 | C[C@@H]1CC(=O)N[C@H](c2ccccc2)C/C=C\C[C@H](c2ccccc2)NC1=O | 1.16 (inactive)
12 | CN(C)C(=O)c1ccc(-c2ccc([C@@H]3[C@H](C#N)N(C(=O)C4CC4)[C@H]3CO)cc2)cc1 | -0.273 (inactive)
13 | N#C[C@@H]1N[C@@H](CO)[C@@H]1c1ccc(C#Cc2ccccc2F)cc1 | -3.8 (active)
14 | CC(C)NC(=O)N1CCCCN2[C@@H](CO)[C@@H](c3ccc(C#Cc4ccccc4)cc3)[C@@H]2C1 | -8.05 (active)
15 | O=C(CN1CCOCC1)N1CCCCN2[C@@H](CO)[C@H](c3ccc(-c4ccccc4)cc3)[C@@H]2C1 | -0.926 (inactive)
16 | CS(=O)(=O)N1CCCCN2[C@@H](CO)[C@@H](c3ccc(Br)cc3)[C@@H]2C1 | -1.86 (inactive)
17 | Cc1noc(C)c1S(=O)(=O)N(C)C[C@H]1Oc2ccc(N(C)C)cc2C(=O)N([C@H](C)CO)C[C@@H]1C | -1.17 (inactive)
18 | COCC(=O)N1CC(=O)N2[C@H](CO)[C@@H](c3ccc(-c4ccccc4F)cc3)[C@H]2C1 | -0.201 (inactive)
19 | CCCC#Cc1ccc([C@H]2[C@H]3CN(Cc4cncnc4)CCCCN3[C@H]2CO)cc1 | 1.82 (inactive)
20 | COc1cccc(-c2ccc([C@@H]3[C@@H](CO)N(C(=O)c4ccccn4)[C@H]3C#N)cc2)c1 | -6.41 (active)
21 | Cc1ccccc1-c1ccc([C@H]2[C@H](CO)N3C(=O)CN(C(=O)c4cccnc4)C[C@@H]23)cc1 | -12.4 (active)
22 | CO[C@H](CN(C)C(=O)c1cnccn1)[C@@H](C)CN([C@@H](C)CO)S(=O)(=O)c1ccccc1 | 1.89 (inactive)
23 | CCCNC(=O)C[C@@H]1CC[C@H]2[C@@H](COC[C@H](O)CN2C(=O)Nc2ccc(Cl)c(Cl)c2)O1 | -0.531 (inactive)
24 | N#C[C@@H]1[C@H](c2ccc(C#Cc3ccccc3F)cc2)[C@H](CO)N1C(=O)C1CCCCC1 | -0.57 (inactive)

Row | SMILES | z-score
25 | COc1ccc2c3c([nH]c2c1)[C@@H](CO)N(C(=O)C1CC1)CC31CCN(C(=O)c2ccncc2)CC1 | 1.3 (inactive)
26 | C[C@@H]1CCCCO[C@H](CN(C)S(=O)(=O)c2cn(C)cn2)[C@H](C)CN([C@H](C)CO)C(=O)c2cc(N(C)C)ccc2O1 | -0.253 (inactive)
27 | COc1cccc(-c2ccc(C3[C@H]4CNC[C@@H]3N4C(=O)Nc3ccc(F)cc3)cc2)c1 (some centres not stated) | -0.759 (inactive) and -1.81 (inactive)
28 | N#C[C@@H]1[C@@H](c2ccc(C3=CCCCC3)cc2)[C@@H](CO)N1C(=O)c1cccc(F)c1 | 2.45 (inactive)
29 | C[C@@H]1CN([C@H](C)CO)C(=O)Cc2cc(N(C)C)ccc2O[C@H]1CN(C)C(=O)NC1CCCCC1 | -0.478 (inactive)
30 | O=C(C1CCCCC1)N1CC(=O)N2[C@H](CO)[C@@H](c3ccc(C#Cc4cccc(F)c4)cc3)[C@@H]2C1 | 1.96 (inactive)
31 | COc1cccc(-c2ccc([C@@H]3[C@@H](CO)N4C(=O)CN(C(=O)C5CCCCC5)C[C@H]34)cc2)c1 | -3.69 (active)
32 | COCCNC(=O)C[C@H]1CC[C@@H]2[C@H](COc3ccc(NC(=O)Nc4cccc(F)c4)cc3C(=O)N2C)O1 | -0.769 (inactive)
33 | CN(C)C(=O)c1cccc(-c2ccc([C@H]3[C@H]4CN(C(=O)Cc5ccccc5)CC(=O)N4[C@H]3CO)cc2)c1 | 1.91 (inactive)
34 | O=C(C1CCCCC1)N1CC(=O)N2[C@H](CO)[C@H](c3ccc(Br)cc3)[C@H]2C1 | 2.21 (inactive)
35 | CCCC#Cc1ccc([C@H]2[C@@H](CO)N(C(=O)C3CC3)[C@H]2C#N)cc1 | 0.0113 (inactive)
36 | CC(=O)N(C)C[C@@H]1[C@@H](c2ccc(-c3ccccc3F)cc2)[C@@H](CO)N1C(C)=O | 2.54 (inactive)
37 | COc1ccccc1NC(=O)N1CCCCN2[C@@H](CO)[C@@H](c3ccc(C#Cc4ccccc4)cc3)[C@@H]2C1 | -2.86 (inactive)
38 | COc1ccccc1-c1ccc([C@@H]2[C@@H](CO)N3CCCCN(C(=O)c4ccncc4)C[C@@H]23)cc1 | -4.74 (active)
39 | CNC[C@H]1OCCCC[C@@H](C)Oc2ccc(NS(=O)(=O)c3ccc(F)cc3)cc2C(=O)N([C@H](C)CO)C[C@H]1C | 0.482 (inactive)
40 | O=C(C1CCC1)N1CC(=O)N2[C@H](CO)[C@H](c3ccc(C#CCc4ccccc4)cc3)[C@@H]2C1 | -2.52 (inactive)
41 | C/C=C/c1ccc([C@@H]2[C@@H](CO)N3C(=O)CN(C(=O)Nc4cccc(OC)c4)C[C@@H]23)cc1 | 0.379 (inactive)
42 | O=C(CN1CCOCC1)N1CC(=O)N2[C@H](C1)[C@H](c1ccc(/C=C/c3ccccc3)cc1)[C@@H]2CO | -5.55 (active)
43 | COc1ccc(-c2ccc([C@@H]3[C@@H](CO)N4CCCCN(C(=O)NC(C)C)C[C@H]34)cc2)cc1 | -4.12 (active)
44 | C[C@@H](O)C#Cc1ccc([C@H]2[C@H](CO)N3CCCCN(C(=O)c4ccc5c(c4)OCO5)C[C@@H]23)cc1 | -0.442 (inactive)
45 | CC(=O)NC[C@H]1[C@@H](c2ccc(C#CC(C)C)cc2)[C@@H](CO)N1Cc1ccccn1 | -1.78 (inactive)
46 | Cc1ccc(-c2ccc(C3[C@H]4CNC[C@@H]3N4S(=O)(=O)c3ccccc3C)cc2)cc1 (some centres not stated) | 1.05 (inactive) and 2.8 (inactive)
47 | COc1ccc(-c2ccc([C@@H]3[C@@H](C#N)N(C(=O)C4CCC4)[C@@H]3CO)cc2)cc1 | 4.33 (inactive)
48 | OC[C@@H]1[C@@H](c2ccc(C#CC3(O)CCCC3)cc2)[C@@H]2CN(Cc3cncnc3)CCCCN12 | 0.144 (inactive)

Row | SMILES | z-score
49 | CC(C)C#Cc1ccc([C@@H]2[C@H]3CN(C(=O)NC(C)C)CCCCN3[C@H]2CO)cc1 | 1 (inactive)
50 | CCC(=O)N1CCCCN2[C@H](CO)[C@@H](c3ccc(-c4cccnc4)cc3)[C@H]2C1 | 0.698 (inactive)
51 | CO[C@@H]1CN(C)C(=O)c2cc(NS(=O)(=O)c3cccc(Cl)c3)ccc2OC[C@@H](C)NC[C@@H]1C | -0.0121 (inactive)
52 | O=S(=O)(c1ccccc1F)N1[C@@H]2CNC[C@H]1C2c1ccc(-c2cncnc2)cc1 (some centres not stated) | 2.04 (inactive)
53 | COc1ccccc1-c1ccc2c(c1)O[C@@H](CN(C)CC1CCOCC1)[C@H](C)CN([C@@H](C)CO)S2(=O)=O | -0.56 (inactive)
54 | CCS(=O)(=O)N1CCCCN2[C@@H](CO)[C@@H](c3ccc(-c4ccccc4)cc3)[C@@H]2C1 | -3.06 (active)
55 | N#C[C@H]1[C@H](c2ccc(-c3ccccc3)cc2)[C@@H](CO)N1C(=O)Cc1ccccc1 | 1.03 (inactive)
56 | COc1ccc(-c2ccc(C3[C@@H]4CN(S(=O)(=O)c5cn(C)cn5)C[C@H]3N4)cc2)cc1 (some centres not stated) | 2.29 (inactive)
57 | O=C(C1CCCC1)N1CC(=O)N2[C@H](CO)[C@H](c3ccc(Br)cc3)[C@@H]2C1 | 1.85 (inactive)
58 | O=C(CN1CCOCC1)N1C[C@@H]2N[C@H](C1)C2c1ccc(-c2ccncc2)cc1 (some centres not stated) | 0.193 (inactive)
59 | O=C(c1ccccc1F)N1CC(=O)N2[C@H](CO)[C@@H](c3ccc(-c4cccnc4)cc3)[C@H]2C1 | -0.211 (inactive)
60 | CCc1sc(N2[C@@H](C#N)[C@@H](c3ccccc3-c3ccccc3)[C@@H]2CO)nc1C | 1.04 (inactive)
61 | CCC(=O)N1CC[C@H]2[C@@H]1c1cc(-c3ccc(C#N)cc3)ccc1N(C)[C@H]2CO | -0.903 (inactive)
62 | Cc1noc(C)c1S(=O)(=O)Nc1ccc2c(c1)C(=O)N([C@@H](C)CO)C[C@@H](C)[C@H](CN(C)C(=O)Nc1cccc3ccccc13)OCCCC[C@H](C)O2 | 0.278 (inactive)
63 | N#C[C@H]1[C@@H](c2ccccc2C2=CCCCC2)[C@H](CO)N1C(=O)c1ccccn1 | 0.206 (inactive)
64 | CC(C)NC(=O)N1CCCCN2[C@H](CO)[C@@H](c3ccc(Br)cc3)[C@H]2C1 | 2.67 (inactive)
65 | N#Cc1cccc(-c2ccc(C3[C@@H]4CNC[C@H]3N4)cc2)c1 (some centres not stated) | -0.64 (inactive)
66 | O=S(=O)(c1ccccc1)N1C[C@@H]2[C@H](c3ccccc31)[C@H](CO)N2Cc1ccccn1 | 2.16 (inactive)
67 | CCC(=O)N(C)C[C@H]1[C@H](c2ccc(C3=CCCCC3)cc2)[C@@H](CO)N1C(C)=O | 3.35 (inactive)
68 | COc1ccc(CN2CCCCN3[C@H](C2)[C@H](c2ccc(-c4ccc(OC)cc4)cc2)[C@@H]3CO)cc1 | 3.61 (inactive)
69 | O=C(C1CCOCC1)N1CC(=O)N2[C@H](CO)[C@H](c3ccc(C#Cc4cccc(F)c4)cc3)[C@H]2C1 | -19.3 (active)
70 | COc1ccc(C#Cc2ccc([C@@H]3[C@@H](CO)N4CCCCN(C(=O)c5ccncc5)C[C@@H]34)cc2)cc1 | -0.38 (inactive)
71 | COc1cccc(S(=O)(=O)N2[C@@H]3CNC[C@H]2C3c2ccc(-c3ccccc3OC)cc2)c1 (some centres not stated) | -0.496 (inactive) and -4.13 (active)
72 | O=C(c1cccc(F)c1)N1CCCCN2[C@H](CO)[C@@H](c3ccc(-c4cncnc4)cc3)[C@H]2C1 | 1.13 (inactive)
